# Laboratory results reported in PubChem BioAssay (NCI).
# Compounds without any hit were thinned out: in the full panel of roughly 79,000, 15% have a hit. A number with no mark means an inactive call. The source made the active and inactive calls. No stated cut-off is given here; in the data, active means growth inhibition above about 70%; inactive means the rest.
# Experiments:
# [1] = NCI Yeast Anticancer Drug Screen. Data for the rad50 strain (AID 155);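 further: 0% = growth of vehicle-only cultures of the same strain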; conditions: S. cerevisiae rad50 strain growth inhibition, stronger effect = higher value
# Outline: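 DNA repair mutant yeast, compound exposure, growth read-out; inhibition is taken relative to vehicle.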
# [2] = NCI Yeast Anticancer Drug Screen. Data for the mec2-1 strain (AID 157); conditions: S. cerevisiae mec2-1 strain, stronger effect = higher value
# Outline: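 Each compound was tested on mec2-1 yeast, a strain altered in DNA damage repair or cell cycle control. Growth inhibition is reported relative to vehicle.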
# [3] = NCI Yeast Anticancer Drug Screen. Data for the sgs1 mgt1 strain (AID 161);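 further: 0% = growth of cultures given vehicle only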; conditions: S. cerevisiae sgs1 mgt1 strain, stronger effect = higher value
# Outline: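 Test agents were incubated with a DNA-repair-mutant yeast strain. Growth was then read and compared against vehicle-treated controls.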
# [4] = NCI Yeast Anticancer Drug Screen. Data for the cln2 rad14 strain (AID 165);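 further: 0% = growth equal to vehicle treated cultures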; conditions: S. cerevisiae cln2 rad14 strain, stronger effect = higher value
# Outline: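 Test compounds were added to cln2 rad14 yeast cultures; inhibition of growth was then determined by comparison with vehicle treatment.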
# [5] = NCI Yeast Anticancer Drug Screen. Data for the bub3 strain (AID 167); conditions: S. cerevisiae bub3 mutant strain, stronger effect = higher value
# Outline: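 In this screen, a yeast mutant lacking normal mitotic checkpoint function is challenged with compound. Relative growth versus vehicle gives the inhibition value.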
# [6] = NCI Yeast Anticancer Drug Screen. Data for the mlh1 rad18 strain (AID 175); conditions: S. cerevisiae mlh1 rad18 strain growth inhibition, stronger effect = higher value
# Outline: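 Inhibition values reflect reduced growth of mutant yeast versus vehicle-treated controls following compound exposure; the mutations affect DNA damage repair.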
# [7] = at 5.0 µM (retest, dose inferred, filed as 0.5)
# [8] = at 50.0 µM (retest, dose inferred, filed as 5.0)
Compound,"growth inhibition [1, 7]","growth inhibition [1, 8]",growth inhibition ([1]; at 50.0 µM),"growth inhibition [2, 7]","growth inhibition [2, 8]",growth inhibition ([2]; at 50.0 µM),"growth inhibition [3, 7]","growth inhibition [3, 8]",growth inhibition ([3]; at 50.0 µM),"growth inhibition [4, 7]","growth inhibition [4, 8]",growth inhibition ([4]; at 50.0 µM),"growth inhibition [5, 7]","growth inhibition [5, 8]",growth inhibition ([5]; at 50.0 µM),"growth inhibition [6, 7]","growth inhibition [6, 8]",growth inhibition ([6]; at 50.0 µM)
CCn1c2ccc([N+](=O)[O-])cc2c2c([N+](=O)[O-])c(-n3cccc3)ccc21,24%,59%,86% (active),2%,10%,0.3%,5%,28%,36.4%,-3%,6%,8.9%,-3%,-4%,10.9%,3%,29%,21.2%
CCOC(=O)C(Cc1ccc(O)c(C=O)c1)NC(C)=O (stereo not given),-13%,7%,-19.7%,-9%,20%,-7.45%,-22%,2%,0.3%,3%,39%,-8.75%,-1%,3%,0.05%,-7%,-10%,-1.55%
COC(=O)c1ccc(SCC(=O)c2ccc([N+](=O)[O-])o2)cc1,4%,90% (active),97% (active),4%,98% (active),98% (active),5%,81% (active),79.3% (active),-4%,96% (active),95.3% (active),-5%,46%,60.4%,2%,79% (active),98.5% (active)
CCCCC#CC(=O)OCCCCC,-2%,0%,-18.9%,4%,1%,-3.1%,1%,3%,-13.4%,-5%,-2%,25.1%,1%,3%,-14.6%,-2%,-4%,-16.4%
Cc1sc(Cc2ccccc2)nc1-c1ccc(N=Cc2ccc(N(CCOS(C)(=O)=O)CCOS(C)(=O)=O)cc2)cc1,53%,95% (active),94% (active),-10%,97% (active),97.8% (active),32%,95% (active),96.5% (active),38%,95% (active),93.8% (active),1%,94% (active),91.3% (active),82% (active),95% (active),96.5% (active)
N#CSCC(=O)c1ccccc1,93% (active),98% (active),98.8% (active),95% (active),99% (active),99.2% (active),95% (active),98% (active),97.5% (active),87% (active),99% (active),97.2% (active),94% (active),98% (active),99% (active),92% (active),98% (active),98.6% (active)
O=C(Nc1ccc(/C=C/c2ccc(NC(=O)c3cc(S(=O)(=O)O)c4cccnc4c3O)cc2S(=O)(=O)O)c(S(=O)(=O)O)c1)c1cc(S(=O)(=O)O)c2cccnc2c1O,19%,97% (active),94.4% (active),26%,97% (active),88.7% (active),34%,97% (active),93.8% (active),9%,95% (active),90.2% (active),13%,98% (active),95.9% (active),41%,97% (active),91.3% (active)
CCCCCCC(=O)OCCN(CCOC(=O)CCCCCC)C(=O)C(C)OC(=O)CCCCCC (stereo not given),2%,56%,91.7% (active),4%,19%,85.4% (active),2%,62%,98.4% (active),1%,18%,66.2%,-1%,66%,98.2% (active),-3%,58%,97.6% (active)
CCN(CC)c1c(C(=O)/C=C/c2ccc(Cl)cc2)c(-c2ccccc2)nn(C)c1=O,18%,85% (active),82.5% (active),15%,91% (active),85.9% (active),14%,73% (active),81% (active),7%,82% (active),83.7% (active),8%,92% (active),84% (active),24%,92% (active),81.8% (active)
C/C(=N\Nc1ccccn1)c1ccccn1,47%,98% (active),98.8% (active),61%,99% (active),98.7% (active),57%,98% (active),99% (active),56%,99% (active),97.3% (active),53%,98% (active),49.9%,60%,98% (active),98.5% (active)
